Data published in the supplement of paper PMC10338343.
± gives the standard deviation.

test system: EfPiwi piRISC loaded with piRNA #1 (26 nt); assay: pre-steady-state target cleavage rate (min^-1); auxiliary factor: 500 nM Ephydatia muelleri Gtsf1; guide: piRNA #1 5'p-UGAGGUAGUAGGUUGUAUAGUAUCCA; MIWI and MILI are mouse PIWI proteins and EfPiwi is from a freshwater sponge; tags in brackets are library labels; higher = faster piRNA-guided slicing of the target
Outline: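 Sequencing of uncleaved targets, normalised to depth and to weakly complementary targets, was the readout of this Cleave-'n-Seq assay. A transcribed, DNA-blocked target RNA library (0.1 nM) was mixed with 1 nM active affinity-purified piRISC carrying one synthetic guide, with or without 500 nM GTSF1 partner protein, in HEPES–potassium acetate buffer at 33 °C for 0–8 or 0–960 min. Three trials were pooled, k3 was capped at 0.0001 min^-1, and a burst-and-steady-state fit gave the pre-steady-state cleavage rate.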

Sequence	pre-steady-state target cleavage rate
GGAGACGAUACUAUUCAACCUACUUCCUCA	0.00413 ± 0.0031
GGAGACGAUUCUAUACAACCAACUACCUCA	0.00258 ± 0.0018
GGAGACCAUACUAUACAACCUUCUACCUGA	0.00624 ± 0.0044
GGAGACCUUACUAUACAACCUUCUACCUCA	0.00767 ± 0.0037
GGAGACGAUGCUAUACAACCUACUACCUCA	0.00734 ± 0.0042
GGAGACCUUACUGAUACAACCUACUACCUCA	0.0403 ± 0.016
GGAGACCUAACCUAUACAACCUACUACCUCA	0.0868 ± 0.028
GGAGUGGAUACUAUACAACCAACUACCUGA	0.00303 ± 0.0013
GGAGACGAUACUAUUCAAGCUACUACCUCA	0.00454 ± 0.002
GGAGACCAUACUAUACAACCUACUACCUGA	0.00567 ± 0.0018
GGAGUGGAUACUAUUCAACCUACAACCUCA	0.00255 ± 0.0022
GGAGUGGAUACUAUACAACCAUACUACCUCA	0.00742 ± 0.0033
GGAGACCUAUCUAUACAACCCACUACCUCA	0.00474 ± 0.0043
GGAGACGAUACUAUACAACCAACUACGUCA	0.00251 ± 0.0018
GGAGUGGAUACUAUACAACCUACUACCUCA [g2:g26:cont:t1A]	0.176 ± 0.056
GGAGACGAUACUUUACAACCUACUUCCUCA	0.00221 ± 0.002
GGAGAUGAUACUAUACAACCUACUACCUCA	0.193 ± 0.068
GGAGACCUAACUAUACAACCUACUACCUGA	0.00393 ± 0.002
GGAGACCUAACUAUACAACCUAAUACCUCA	0.00511 ± 0.0036
GGAGUGGAUACUAAACAACCUACUACCACA	0.003 ± 0.0021

Sequence	pre-steady-state target cleavage rate
GGAGUGGAUACUAUACUACCUACUACCUCA	0.00816 ± 0.0037
GGAGACCAAACUAUACAACCUACAACCUCA	0.008 ± 0.0041
GGAGACCAUACUAUACAACCUACAUACCUCA	0.00306 ± 0.0029
GGAGACGAUACUAUACUAGCUACUACCUCA	0.00469 ± 0.0025
GGAGACCAAUCUAUACAACCUACUACCUCA	0.0121 ± 0.0056
GGAGAGGAUACUUUACAACCUACUACGUCA	0.00296 ± 0.0023
GGAGAGGAAAGUAUACAACCUACUACCUCA	0.00774 ± 0.0044
GGAGACCUUACUAUACAACCGACUACCUCA	0.00553 ± 0.0036
GGAGAGGAUACUAUACAAGCUACUAGCUCA	0.00266 ± 0.0018
GGAGACGAUACUAUACAACCUAAUACCUCA	0.00553 ± 0.0025
GGAGAGGAUACUAUACAUGCUACUACCUCA	0.0065 ± 0.0032
GGAGACCAUACUAUACAACCUACUACCCUCA	0.00445 ± 0.0021
GGAGACCUAUCUAUACAACCUACUACCGCA	0.0051 ± 0.0049
GGAGAGCAUACUAUACAACCUACUACCUGA	0.00603 ± 0.0027
GGAGACGAUACUAUACAACCUACCACCUCA	0.00631 ± 0.0033
GGAGACCAUACUAUACGACCUACUACCUCA	0.0094 ± 0.0037
GGAGACGAUACUAUUCAACCUACUAGCUCA	0.0042 ± 0.002
GGAGACGAUACUAUACCAACCUACUACCUCA	0.0123 ± 0.0043
GGAGACGAUACUAUACAACUCUACUACCUCA	0.00452 ± 0.0031
GGAGACCAUACUAUACAACCUACUACGAGA	0.00579 ± 0.0027
